# Reference: ChEMBL document CHEMBL2218924, “A broad activity screen in support of a chemogenomic map for kinase signalling research and drug discovery” (Biochem J, 2013)
# Assays:
# [1] = target: T1, cGMP-dependent protein kinase 1 (Homo sapiens) (UniProt Q13976); conditions: at 1 µM
# T1 sequence (whole entry): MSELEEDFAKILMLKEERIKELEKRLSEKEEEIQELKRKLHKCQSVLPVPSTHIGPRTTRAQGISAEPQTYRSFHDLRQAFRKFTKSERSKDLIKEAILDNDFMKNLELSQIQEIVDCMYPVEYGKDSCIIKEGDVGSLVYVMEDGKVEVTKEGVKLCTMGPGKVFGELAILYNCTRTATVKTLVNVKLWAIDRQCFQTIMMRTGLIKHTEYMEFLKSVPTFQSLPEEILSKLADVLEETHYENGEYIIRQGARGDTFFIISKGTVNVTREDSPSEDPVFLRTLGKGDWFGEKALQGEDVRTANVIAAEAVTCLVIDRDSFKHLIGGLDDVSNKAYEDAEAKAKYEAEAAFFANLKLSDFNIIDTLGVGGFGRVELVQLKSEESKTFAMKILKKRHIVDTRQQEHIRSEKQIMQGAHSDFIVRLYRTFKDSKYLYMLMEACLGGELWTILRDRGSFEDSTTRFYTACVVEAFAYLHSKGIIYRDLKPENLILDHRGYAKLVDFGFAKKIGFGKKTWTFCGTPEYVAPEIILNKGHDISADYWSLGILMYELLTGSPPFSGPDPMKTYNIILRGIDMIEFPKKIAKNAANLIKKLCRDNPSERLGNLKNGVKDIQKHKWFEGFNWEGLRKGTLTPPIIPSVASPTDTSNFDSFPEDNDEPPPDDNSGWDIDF
# [2] = target: T1, cGMP-dependent protein kinase 1 (Homo sapiens); conditions: at 10 µM
# [3] = target: T1, cGMP-dependent protein kinase 1 (Homo sapiens); conditions: at 1 µM; remark: listed apart in the source
# [4] = target: T1, cGMP-dependent protein kinase 1 (Homo sapiens); conditions: at 10 µM; remark: listed apart in the source
# [5] = target: T2, MAP kinase-activated protein kinase 5 (Homo sapiens) (UniProt Q8IW41); conditions: at 1 µM
# T2 sequence (whole entry): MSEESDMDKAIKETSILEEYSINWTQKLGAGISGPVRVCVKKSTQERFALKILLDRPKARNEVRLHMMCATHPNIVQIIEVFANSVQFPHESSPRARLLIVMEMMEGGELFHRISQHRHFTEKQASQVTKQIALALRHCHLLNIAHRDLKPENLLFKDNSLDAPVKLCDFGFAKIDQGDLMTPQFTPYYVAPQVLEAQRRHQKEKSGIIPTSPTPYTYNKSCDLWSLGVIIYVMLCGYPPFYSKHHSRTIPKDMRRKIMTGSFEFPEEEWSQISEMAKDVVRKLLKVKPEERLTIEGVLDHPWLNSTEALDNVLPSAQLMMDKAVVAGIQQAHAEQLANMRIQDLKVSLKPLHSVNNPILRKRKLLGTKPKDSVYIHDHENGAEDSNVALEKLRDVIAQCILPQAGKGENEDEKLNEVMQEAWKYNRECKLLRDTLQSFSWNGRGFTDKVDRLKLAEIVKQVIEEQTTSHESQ
# [6] = target: T2, MAP kinase-activated protein kinase 5 (Homo sapiens); conditions: at 10 µM
# [7] = target: Serine/threonine-protein kinase N2 (Homo sapiens) (UniProt Q16513); conditions: at 10 µM
# [8] = target: Tyrosine-protein kinase FRK (Homo sapiens) (UniProt P42685); conditions: at 1 µM
# [9] = target: Tyrosine-protein kinase FRK (Homo sapiens) (UniProt P42685); conditions: at 10 µM
# [10] = target: Serine/threonine-protein kinase N2 (Homo sapiens) (UniProt Q16513); conditions: at 1 µM
# Sequence of Serine/threonine-protein kinase N2 (Homo sapiens) (Q16513 whole entry, looked up): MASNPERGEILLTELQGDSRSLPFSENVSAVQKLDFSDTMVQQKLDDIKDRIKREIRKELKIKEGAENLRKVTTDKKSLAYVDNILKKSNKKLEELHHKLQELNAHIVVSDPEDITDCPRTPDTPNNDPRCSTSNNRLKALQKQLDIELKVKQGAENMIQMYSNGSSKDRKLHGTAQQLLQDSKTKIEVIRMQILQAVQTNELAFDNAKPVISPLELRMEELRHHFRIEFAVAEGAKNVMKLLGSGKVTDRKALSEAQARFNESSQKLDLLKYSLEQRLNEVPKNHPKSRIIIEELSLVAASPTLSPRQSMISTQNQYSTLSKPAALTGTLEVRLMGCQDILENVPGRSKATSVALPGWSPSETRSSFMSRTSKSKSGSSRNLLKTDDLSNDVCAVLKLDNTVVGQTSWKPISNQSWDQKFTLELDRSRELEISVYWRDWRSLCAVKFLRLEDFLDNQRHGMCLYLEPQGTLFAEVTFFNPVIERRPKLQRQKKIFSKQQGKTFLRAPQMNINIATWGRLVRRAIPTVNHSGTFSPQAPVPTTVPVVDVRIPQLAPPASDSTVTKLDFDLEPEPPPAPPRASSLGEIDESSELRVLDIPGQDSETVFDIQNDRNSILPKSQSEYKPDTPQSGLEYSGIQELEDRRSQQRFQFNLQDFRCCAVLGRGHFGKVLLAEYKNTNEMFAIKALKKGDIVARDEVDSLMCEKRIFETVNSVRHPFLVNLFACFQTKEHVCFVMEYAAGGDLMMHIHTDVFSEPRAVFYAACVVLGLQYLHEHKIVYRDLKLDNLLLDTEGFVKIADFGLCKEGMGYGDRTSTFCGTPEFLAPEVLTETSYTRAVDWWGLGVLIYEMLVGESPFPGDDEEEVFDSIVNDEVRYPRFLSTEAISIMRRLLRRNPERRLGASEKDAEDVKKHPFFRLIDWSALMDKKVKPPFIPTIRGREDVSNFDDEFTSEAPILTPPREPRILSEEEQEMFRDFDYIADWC
# Sequence of Tyrosine-protein kinase FRK (Homo sapiens) (P42685 whole entry): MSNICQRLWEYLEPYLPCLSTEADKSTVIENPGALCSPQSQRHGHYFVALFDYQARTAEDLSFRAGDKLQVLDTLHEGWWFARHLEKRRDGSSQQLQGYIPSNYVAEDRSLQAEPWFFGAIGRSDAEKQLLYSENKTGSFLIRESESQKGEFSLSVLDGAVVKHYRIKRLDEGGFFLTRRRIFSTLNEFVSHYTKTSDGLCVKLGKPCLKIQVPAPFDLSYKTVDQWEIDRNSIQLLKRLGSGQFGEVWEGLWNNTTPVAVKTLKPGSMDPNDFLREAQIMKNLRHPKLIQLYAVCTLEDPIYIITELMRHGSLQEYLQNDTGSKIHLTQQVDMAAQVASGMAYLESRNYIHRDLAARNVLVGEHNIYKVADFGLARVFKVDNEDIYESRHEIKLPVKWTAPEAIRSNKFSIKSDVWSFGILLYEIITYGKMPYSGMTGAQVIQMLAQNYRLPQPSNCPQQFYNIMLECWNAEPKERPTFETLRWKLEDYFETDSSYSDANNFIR
structure (smiles),measurement,setting,value
O=C(O)/C=C/c1cc(Br)c(Br)c(Br)c1Br,residual activity,[1],94%
same,residual activity,[2],65%
same,residual activity,[3],82%
same,residual activity,[4],32%
same,residual activity,[5],83%
same,residual activity,[6],28%
same,residual activity,[7],38%
same,residual activity,[8],102%
same,residual activity,[9],86%
COc1cc2nccc(Oc3ccc(NC(=S)NC(=O)c4ccccc4C)cc3)c2cc1OC,residual activity,[1],97%
same,residual activity,[2],97%
same,residual activity,[3],69%
same,residual activity,[4],66%
same,residual activity,[5],70%
same,residual activity,[6],79%
same,residual activity,[10],90%
same,residual activity,[7],88%
same,residual activity,[8],6%
same,residual activity,[9],1%
Nc1ncnc2c1c(-c1ccc(Oc3ccccc3)cc1)cn2C1CCCC1,residual activity,[1],102%
same,residual activity,[2],96%
same,residual activity,[3],82%
same,residual activity,[4],72%
same,residual activity,[5],90%
same,residual activity,[6],46%
same,residual activity,[10],87%
same,residual activity,[7],100%
same,residual activity,[8],2%
same,residual activity,[9],2%
O=C1NC(=O)c2c1c1c3ccccc3[nH]c1n1cncc21,residual activity,[1],82%
same,residual activity,[2],89%
same,residual activity,[3],99%
same,residual activity,[4],70%
same,residual activity,[5],97%
same,residual activity,[6],71%
same,residual activity,[10],69%
same,residual activity,[7],61%
same,residual activity,[8],87%
same,residual activity,[9],63%
O=C1Nc2ccccc2/C1=C\c1c(Cl)[nH]c2ccccc12,residual activity,[2],84%
same,residual activity,[4],72%
same,residual activity,[8],83%
same,residual activity,[9],73%
CC(C)(C)c1nc2c3ccc(F)cc3c3c(=O)[nH]ccc3c2[nH]1,residual activity,[1],45%
same,residual activity,[2],45%
same,residual activity,[3],30%
same,residual activity,[4],19%
same,residual activity,[5],47%
same,residual activity,[6],45%
same,residual activity,[10],29%
same,residual activity,[7],39%
same,residual activity,[8],74%
same,residual activity,[9],60%
CSc1nc(-c2ccc(F)cc2)c(-c2ccnc(NC(C)c3ccccc3)c2)[nH]1 (centres undefined),residual activity,[1],85%
same,residual activity,[2],86%
same,residual activity,[4],84%
same,residual activity,[7],94%
same,residual activity,[8],90%
same,residual activity,[9],94%
COc1ccc2c(c1)c(C1=C(c3c[nH]c4ccccc34)C(=O)NC1=O)cn2CCCN(C)C,residual activity,[2],28%
same,residual activity,[3],64%
same,residual activity,[4],22%
same,residual activity,[10],68%
same,residual activity,[7],25%
same,residual activity,[8],97%
O=C1NC(=O)C(c2cn(CCCn3ccnc3)c3ccccc23)=C1Nc1ccccc1,residual activity,[6],59%
same,residual activity,[10],26%
same,residual activity,[7],11%
Nc1nc(Nc2ccc(S(N)(=O)=O)cc2)nn1C(=O)c1c(F)cccc1F,residual activity,[5],101%
same,residual activity,[6],70%
same,residual activity,[10],81%
same,residual activity,[7],32%
same,residual activity,[9],38%
CCOC(=O)c1c(C)[nH]c(/C=C2\C(=O)Nc3ccccc32)c1C,residual activity,[5],88%
same,residual activity,[6],81%
CCN(CC)CCNC(=O)c1c(C)[nH]c(/C=C2\C(=O)Nc3ccc(Cl)cc32)c1C,residual activity,[5],97%
same,residual activity,[6],49%
same,residual activity,[10],52%
same,residual activity,[7],18%
same,residual activity,[8],31%
same,residual activity,[9],1%
N#C/C(=C\c1ccc(O)c(O)c1)C(=O)NCc1ccccc1,residual activity,[5],72%
same,residual activity,[6],59%
Cn1c2ccccc2c2c3c(c4c5ccccc5n(CCC#N)c4c21)CNC3=O,residual activity,[10],11%
same,residual activity,[7],10%
same,residual activity,[8],42%
same,residual activity,[9],33%
O=C(Nc1ccc(Cl)cc1)c1ccccc1NCc1ccncc1,residual activity,[5],60%
same,residual activity,[6],51%
same,residual activity,[8],19%
same,residual activity,[9],1%
CC(C)N(CCC(=O)c1ccc2ccccc2c1)Cc1ccccc1,residual activity,[5],82%
same,residual activity,[6],72%
CCCCc1c(-c2ccc(O)cc2)[nH]c2nccnc12,residual activity,[10],87%
same,residual activity,[7],85%
same,residual activity,[8],59%
same,residual activity,[9],25%
NC(=O)c1cccc(-c2cc(Nc3ccc(OC(F)(F)F)cc3)ncn2)c1,residual activity,[6],78%
Cn1sc(=O)n(Cc2ccccc2)c1=O,residual activity,[10],91%
same,residual activity,[7],84%
same,residual activity,[8],88%
same,residual activity,[9],92%
COc1ccc(CNC(=O)Nc2ncc([N+](=O)[O-])s2)cc1,residual activity,[7],81%
COc1ccc(Cl)cc1NC(=O)Nc1cc(C)nc2ccccc12,residual activity,[3],79%
same,residual activity,[4],88%
same,residual activity,[8],94%
same,residual activity,[9],129%
O=C1NC(=O)C(c2cn(CCCO)c3ncccc23)=C1c1cnccn1,residual activity,[3],98%
same,residual activity,[4],74%
same,residual activity,[10],100%
same,residual activity,[7],87%
N#C/C(=C1/Nc2ccccc2S1)c1ccnc(NCCc2cccnc2)n1,residual activity,[7],59%
same,residual activity,[8],75%
same,residual activity,[9],72%
O=c1cc(N2CCNCC2)oc2c(-c3ccccc3)cccc12,residual activity,[3],84%
same,residual activity,[4],81%
same,residual activity,[5],93%
same,residual activity,[6],99%
same,residual activity,[10],105%
same,residual activity,[7],101%
same,residual activity,[9],104%
CN([C@@H](Cc1ccc(OS(=O)(=O)c2cccc3cnccc23)cc1)C(=O)N1CCN(c2ccccc2)CC1)S(=O)(=O)c1cccc2cnccc12,residual activity,[3],67%
same,residual activity,[9],79%
Nc1ncnc2c1cnn2-c1ccccc1,residual activity,[5],94%
same,residual activity,[10],85%
same,residual activity,[7],79%
same,residual activity,[9],90%
Nc1nccc(-c2c(-c3ccc(F)cc3)ncn2C2CCNCC2)n1,residual activity,[5],118%
same,residual activity,[6],112%
same,residual activity,[7],82%
NCCNc1ncc(C(N)=O)c(Nc2cccc(C(F)(F)F)c2)n1,residual activity,[5],42%
same,residual activity,[6],11%
CCOc1nc(NC(=O)Cc2cc(OC)ccc2OC)cc(N)c1C#N,residual activity,[7],82%
same,residual activity,[9],74%
O=c1c(-c2ccc(F)cc2)c(-c2ccncc2)[nH]n1-c1ccc(Cl)cc1,residual activity,[6],74%
same,residual activity,[9],32%
N#Cc1c(NC(=O)c2cccc3ccccc23)sc2c1CCCC2,residual activity,[3],96%
same,residual activity,[4],87%
same,residual activity,[5],87%
same,residual activity,[6],93%
same,residual activity,[8],88%
same,residual activity,[9],100%
NC(=O)c1ccc(-c2nc(-c3ccc4c(c3)OCCO4)c(-c3ccccn3)[nH]2)cc1,residual activity,[4],63%
same,residual activity,[6],89%
same,residual activity,[10],120%
same,residual activity,[7],98%
same,residual activity,[8],98%
same,residual activity,[9],89%
Fc1ccc(-c2nc3n(c2-c2ccncc2)CCS3)cc1,residual activity,[8],99%
same,residual activity,[9],51%
CC(C)[C@H](CO)Nc1nc(Nc2cc(N)cc(Cl)c2)c2ncn(C(C)C)c2n1,residual activity,[4],80%
same,residual activity,[5],92%
same,residual activity,[6],56%
same,residual activity,[8],72%
same,residual activity,[9],11%
COc1cc2ncnc(Nc3cccc(Cl)c3)c2cc1OC,residual activity,[7],76%
same,residual activity,[8],53%
same,residual activity,[9],6%
O=C1Cc2c([nH]c3ccc([N+](=O)[O-])cc23)-c2ccccc2N1,residual activity,[5],80%
same,residual activity,[6],81%
same,residual activity,[8],67%
same,residual activity,[9],46%
COc1cc2c(cc1OC)-c1n[nH]c(Nc3cccc(F)c3)c1C2,residual activity,[5],47%
same,residual activity,[6],65%
O=C(c1cc2cc(O)ccc2[nH]1)c1cc2cc(O)ccc2[nH]1,residual activity,[5],71%
same,residual activity,[6],40%
same,residual activity,[10],72%
same,residual activity,[7],39%
same,residual activity,[8],37%
same,residual activity,[9],7%
O=C(c1ccccc1)c1ccc(N2CCOCC2)cc1O,residual activity,[3],93%
same,residual activity,[4],80%
same,residual activity,[5],99%
same,residual activity,[6],74%
same,residual activity,[7],129%
same,residual activity,[8],89%
same,residual activity,[9],96%
O=c1cc(N2CCOCC2)oc2c1ccc1ccccc12,residual activity,[3],91%
same,residual activity,[4],99%
same,residual activity,[5],28%
same,residual activity,[6],42%
same,residual activity,[10],101%
same,residual activity,[7],98%
same,residual activity,[9],90%
